Compound activity (PubChem BioAssay)
Sampled rows, rich in hits. Any-hit rate of the full collection: about 3.5%.
FBW7 act – FBW7 E3 ligase activators, primary screen, biochemical, AlphaScreen, human | F-box/WD repeat-containing protein 7 (Homo sapiens), Q969H0 | AlphaScreen FBW7–phospho-cyclin E peptide binding, activator screen | normalized activity (activation), % at 26.1 µM | 0.13% of 650,000 active | AID 1259310, 2017; in the data active = normalized activity above about 1.9%;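 note: purified mutant Fbw7 with reduced substrate affinity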
GPR151 ag – activators of human GPR151, primary screen, cell-based, PathHunter beta-arrestin, luminescence. PathHunter beta-arrestin GPR151 cells. activation, % at 11.2 µM. 1% of 650,000 active; in the data active = activation above about 4.9%
Target sequence (Q8TDV0 whole entry, looked up): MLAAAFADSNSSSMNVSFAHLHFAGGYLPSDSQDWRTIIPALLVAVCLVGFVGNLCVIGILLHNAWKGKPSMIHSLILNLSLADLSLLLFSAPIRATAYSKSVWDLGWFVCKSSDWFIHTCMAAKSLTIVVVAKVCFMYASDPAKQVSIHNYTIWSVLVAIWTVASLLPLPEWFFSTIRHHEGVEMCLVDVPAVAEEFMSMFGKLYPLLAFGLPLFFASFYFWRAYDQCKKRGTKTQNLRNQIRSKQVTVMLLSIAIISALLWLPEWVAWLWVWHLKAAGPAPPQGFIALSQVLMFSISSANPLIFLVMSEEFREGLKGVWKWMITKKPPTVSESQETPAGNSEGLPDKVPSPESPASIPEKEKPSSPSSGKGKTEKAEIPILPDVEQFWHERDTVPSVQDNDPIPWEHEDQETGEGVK
TEAD-YAP block – TEAD-YAP interaction inhibition, primary screen, TEAD-YAP interaction inhibitor project, luminescence, HEK-TIYL cells | TEAD-Gal4/YAP UAS-luciferase luminescence | AID 1259422, 2018 | 1.4% of 640,000 active | inhibition, % at 9.12 µM; in the data active = inhibition above about 32%
MITF primary – MITF inhibitors, primary screen, biochemical, AlphaScreen, human; Microphthalmia-associated transcription factor (Homo sapiens), O75030; AlphaScreen MITF homodimerization, bead proximity signal; 0.91% of 650,000 active; AID 1259374, 2018; inhibition, % at 2.6 µM; in the data active = inhibition above about 50%
Each line names hits and unclear results; the compound was inactive in the other large screens.

Cc1cccc(NC(=O)CC(NCCO)C(=O)O)c1 (configuration not stated)	none
COc1ccc(OC)c(CN2CCN(C(=O)c3cccc4ccccc34)CC2)c1	none
Cn1ccc(-c2ccccc2Nc2ccnc(Nc3ccc(N4CCOCC4)cc3)c2)n1	TEAD-YAP block 46.9
Nc1c(C(=O)Nc2nccs2)sc2nc3c(cc12)CCCC3	TEAD-YAP block 77
COc1ccc(S(=O)(=O)N2CCN(Cc3cc(OC)ccc3OC)CC2)cc1	none
CCS(=O)(=O)c1ncc(Cl)c(C(=O)Nc2cccc(Cl)c2)n1	TEAD-YAP block 95
COc1ccccc1-c1ocnc1C(=O)Nc1ccccc1C(=O)N1CCCC1	none
COc1ccc(-n2ncc3c(Nc4ccc(F)cc4)ncnc32)cc1	none
COc1ccccc1NC(=O)N1CCC(c2nc3ccc(Cl)cc3[nH]2)CC1	TEAD-YAP block 80.2
COC(=O)COc1cccc2c(=O)n(CC(=O)Nc3ccc4c(c3)OCCO4)ccc12	none
COc1cccc2c(SCC(=O)Nc3ccc4c(c3)OCCO4)nccc12	TEAD-YAP block 50.9
c1ccc(-c2cc(NCc3nc4ccccc4[nH]3)ncn2)cc1	none
COC(=O)c1ccc(/C=C(\C(=O)C(=O)O)c2ccc3ccccc3n2)cc1	TEAD-YAP block 60
COc1ccccc1-n1nc(C(=O)Nc2cc(OC)c(OC)c(OC)c2)c2ccccc2c1=O	TEAD-YAP block 32.1
COc1cc(NC(=O)c2ccc(-c3cccc(C(C)=O)c3)s2)cc(OC)c1OC	none
Nc1ccc2oc(-c3ccc(F)cc3Cl)nc2c1	TEAD-YAP block 37
O=C(Nc1ccc2nc3n(c(=O)c2c1)CCCCC3)c1c(F)ccc([N+](=O)[O-])c1F	TEAD-YAP block 36
CC(=O)N1/C(=C/c2ccc(N(C)C)cc2)C(=O)c2ccccc21	TEAD-YAP block 46
CC(C)(C)N1C(=O)c2ccc(C(=O)Nc3cccc(O)c3)cc2C1=O	TEAD-YAP block 89
COc1ccccc1N1CCN(c2c(-c3ccccc3)c(=O)c2=O)CC1	TEAD-YAP block 67
Cc1ccc(C2CC(c3ccc(Br)cc3)n3nnnc3N2)cc1C (configuration not stated)	none
Cc1cc(C)c[n+](C(C)C(=O)c2ccc(-c3ccccc3)cc2)c1 (configuration not stated)	TEAD-YAP block 72
CCCC/C=C/c1cnc(N)c(-c2ccc(C=O)cc2)n1	none
COc1ccc2c(c1)CC(c1cnc3ccc(-c4cn[nH]c4)cc3n1)CO2 (configuration not stated)	TEAD-YAP block 33
Fc1ccccc1CSc1nnnn1-c1ccc2c(c1)OCO2	none
NC(=O)C1CCN(C(c2ccc(F)cc2)c2nnnn2Cc2ccc(F)cc2)CC1 (configuration not stated)	none
CN(C)c1ccc(/C=C/c2ccc3ccccc3n2)cc1	TEAD-YAP block 92.6
CCN1/C(=C/c2ccc3ccccc3[n+]2CC)Sc2ccc(C)cc21	TEAD-YAP block 79
CC(=O)c1ccc(NC(=O)CSc2ccc(F)cc2)cc1	none
Cc1cccc(NC(=O)Cn2c(C)cc(=O)c3ccccc32)c1	TEAD-YAP block 41
COc1ccc(-c2cc(-c3ccccc3)c(C#N)c(S(C)=O)n2)cc1 (configuration not stated)	TEAD-YAP block 53
Oc1ccc(-c2cnc(-c3ccc(O)cc3)nc2)cc1	TEAD-YAP block 95
Cn1nccc1Nc1nc(NCCc2ccc(O)cc2)c2ncn(-c3ccsc3)c2n1	TEAD-YAP block 59.8
COc1ccc(NC(=O)c2cc(C(C)C)n(-c3nc4ccccc4s3)n2)c(OC)c1	TEAD-YAP block 64
COc1ccc(C(=O)/C=C/Nc2ccc(Br)cc2)cc1OC	none
COc1ccc(CCN(C)C2CCCN(C(=O)NC(C)(C)C)C2)cc1OC (configuration not stated)	none
N#Cc1sc(NC(=O)c2ccc(F)c(F)c2)nc1Cl	none
COc1ccc(C2NC(=O)c3[nH]nc(-c4ccc(C)cc4)c32)c(OC)c1 (configuration not stated)	TEAD-YAP block 44
Cn1cc(-c2ccc3cnc(Nc4ccc(C(=O)N5CCOCC5)cc4)nc3c2)cn1	TEAD-YAP block 71
Cc1cccc(-c2nnn3c2nc(NCc2ccco2)c2ccccc23)c1	none
Cn1cc(-c2ccc3cnc(Nc4ccc(-n5cnc(N6CCOCC6)n5)cc4)nc3n2)cn1	TEAD-YAP block 80
CN(C)CCNc1nc2cc(F)ccc2n2ccnc12	none
COc1cc(CNCc2cccc(OC)c2OC)cc(OC)c1	none
COc1ccc(-c2nc(-c3ccccc3)no2)cc1	TEAD-YAP block 53
COc1ccc(CN2CCN(C(=O)c3ccc(F)cc3)CC2)c(OC)c1	none
Cc1ccc(Cn2c(=O)c3c(nc4n(-c5ccccc5N)c(C)cn34)n(C)c2=O)cc1	none
COCCSc1nsc(NC(=O)Nc2cccc(C(C)=O)c2)n1	TEAD-YAP block 33
Nc1c(C(=O)Nc2ccc(Cl)cn2)sc2nc3c(cc12)CCC3	TEAD-YAP block 94
CCCc1[nH]nc2c1C(c1ccc(C)cc1)C(C#N)=C(N)O2 (configuration not stated)	none
COc1ccc(CC(=O)Nc2c3c(nn2-c2cccc(C)c2C)CS(=O)(=O)C3)cc1OC	none
COc1ccc(N/C=C/C(=O)c2cc(OC)c(OC)c(OC)c2)cc1	TEAD-YAP block 42
CC1Cc2ccccc2N1C(=O)CSc1nnc(-c2ccncc2)n1C (configuration not stated)	none
Cc1cccc(OCC(=O)Nc2nccs2)c1	TEAD-YAP block 54
CN(C)CCNS(=O)(=O)c1ccc(Sc2nnnn2-c2ccccc2)c([N+](=O)[O-])c1	TEAD-YAP block 84
Cc1cc(=O)[nH]c(N/N=C/c2ccc(O)cc2O)n1	MITF primary 76
CCNC(=O)/C(C#N)=C/c1c(Oc2ccccc2C)nc2ccccn2c1=O	TEAD-YAP block 34
O=C(Nc1ccc2c(c1)OCO2)N1CCN(C2CCCCC2)CC1	none
Nc1nc(SCCCC(=O)NCCO)nc2sc3c(c12)CCCC3	FBW7 act 2.3
Cc1ncn(-c2ccc(Nc3ncc4cccc(-c5ccn[nH]5)c4n3)cc2)n1	TEAD-YAP block 33
CCC(=O)Nc1nnc(SCc2cccc(Cl)c2)s1	none
CCOc1ccc(NC(=O)C2=C(C)NC(=O)NC2c2ccc(Cl)cc2Cl)cc1 (configuration not stated)	TEAD-YAP block 40
CCOc1ccc(CN2CCN(C(=O)c3c(OC)cccc3OC)CC2)cc1	none
O=C(Nc1ccon1)c1sc2cc(F)ccc2c1Cl	none
Cc1c(C(=O)O)cccc1-c1ccc(/C=C(\C#N)C(=O)NCc2ccco2)o1	none
COc1ccc(CCNc2nc(NC3CCC(O)CC3)nc3c2ncn3-c2ccccc2)cc1 (configuration not stated)	TEAD-YAP block 48
Oc1ccc(/C=N/Nc2nn[nH]n2)cc1O	MITF primary 52
Cn1cc(-c2ccc3cnc(Nc4ccc(-n5cnc(-c6ccccn6)n5)cc4)nc3c2)cn1	TEAD-YAP block 96
CCNc1nc(Nc2cc(OC)c(OC)c(OC)c2)c2ncn(-c3ccccc3)c2n1	TEAD-YAP block 47
CN(C)c1ccc(C(=S)N2CCN(C(=O)c3ccccc3)CC2)cc1	none
COc1ccc(OC)c(-n2c(=S)sc3c(=O)n(-c4ccccc4C)c(SCC(=O)C(C)(C)C)nc32)c1	none
c1ccc(-c2cnn3c(NCCc4ccccn4)ccnc23)cc1	TEAD-YAP block 57.0
O=C(NCCCc1cccnc1)c1ccc(-n2cc(NC(=O)C3CCOC3)cn2)cc1 (configuration not stated)	TEAD-YAP block 32
